Only some compounds are listed: those with a hit (about 11% of all), similar ones and a draw of the others.
AmpC inh no detg: AmpC beta-lactamase inhibition without detergent. Potency, µM (titrated, usually from 57.1 µM), inactives show top-dose activity change, negative = inhibition, most hits filed as inhibitors. AmpC nitrocefin hydrolysis, absorbance 480 nm, 0.0001% Triton. 330,000 tested, 0.52% active;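 note: plate controls were no compound for no effect and no enzyme for full effect; nearly all actives have a fitted effect of over 20% in size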
Target sequence (P00811 whole entry, looked up): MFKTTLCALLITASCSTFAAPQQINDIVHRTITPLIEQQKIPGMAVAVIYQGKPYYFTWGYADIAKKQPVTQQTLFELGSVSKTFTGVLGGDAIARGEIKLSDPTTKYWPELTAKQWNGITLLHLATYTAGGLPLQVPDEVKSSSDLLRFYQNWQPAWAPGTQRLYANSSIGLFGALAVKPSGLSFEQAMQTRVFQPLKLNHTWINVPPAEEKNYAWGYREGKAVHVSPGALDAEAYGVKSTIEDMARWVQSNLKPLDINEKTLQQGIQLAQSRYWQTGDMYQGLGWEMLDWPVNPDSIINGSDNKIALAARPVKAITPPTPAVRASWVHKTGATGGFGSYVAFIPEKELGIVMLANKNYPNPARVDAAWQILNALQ
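20 mM phosphate pH 7.0 + 0.01% (detergent screen) or 0.0001% Triton X-100; 5.3 nM AmpC reagent; cpd preinc 15 min RT; nitrocefin (800 uM stock) to start; A480 q20 s × 4 min; Activity was normalised to no-enzyme and no-compound control wells.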
AMA1 RON2 block: disrupts binding of P. falciparum AMA1 to RON2; AlphaScreen AMA1-biotinylated RON2 peptide binding; Potency, µM (doses to about 58.2 µM), without a hit: top-dose activity change, negative = inhibition, hits mostly inhibitors; 360,000 tested, 0.2% active;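 note: 0% = vehicle wells and -100% = peptide control; nearly all actives have a fitted effect of over 45% in size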
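AMA1 (3D7) with his tag at 25 nM final met compounds first, then biotinylated RON2 peptide at 25 nM; detection used donor plus acceptor beads, 10 µg/mL apiece, read by AlphaScreen after 30 min at room temperature.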
Pf growth 48h: P. falciparum growth inhibition at 48 hours (one generation) | P. falciparum luciferase growth in erythrocytes, 48 h | Potency, µM (highest dose often 28.7 µM), without a hit: at the top dose activity change, negative = inhibition, usual class: inhibitors | 310,000 tested, 5.9% active | AID 504832
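Cell-based growth assay: transgenic P. falciparum expressing firefly luciferase, cultured in red cells within RPMI 1640 containing 0.5% w/v Albumax, 24 mM bicarbonate and gentamycin. A drop in luciferase activity indicates inhibition.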
Pf growth 96h: P. falciparum growth inhibition at 96 hours; P. falciparum luciferase reporter growth, 96 h; Potency, µM (highest dose often 28.7 µM), for inactives: at the top dose activity change, negative = inhibition, most hits filed as inhibitors; 320,000 tested, 6.9% active; AID 504834
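Delayed-death screen, second-generation endpoint: infected erythrocytes, 2% hematocrit, 0.05% parasitemia final; 96 hours at 37 C, 5% CO2; luciferase detection reagent; luminescence decrease equals reduced growth.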
HCV inhibitor: blocks hepatitis C virus. Potency, µM (top dose mostly 41.8 µM), for inactives: at the highest dose activity change, negative = inhibition, actives largely listed as inhibitors. 340,000 tested, 3.4% active. AID 651820. Huh7.5.1 HCVcc-Cre infection, luciferase reporter, 44 h
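A cell-based infection assay in which seeded cells (1,000 per well) receive test compound after 4 h, are inoculated with HCVcc-Cre at approximately 0.5 moi, and are incubated 44 h before luminescence detection.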
AmpC inh detg: AmpC beta-lactamase inhibition with detergent present; P00811; AmpC hydrolysis of nitrocefin, absorbance 480 nm, 0.01% Triton; Potency, µM (doses to about 114 µM), for the others: at the top dose activity change, negative = inhibition, actives largely listed as inhibitors; 370,000 tested, 0.041% active; AID 485294;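 note: 0% = no-compound wells and -100% = no-enzyme wells; nearly all actives have a fitted effect of over 25% in size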
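AmpC (5.3 nM in the dispensed reagent) in 20 mM phosphate pH 7.0 with 0.01% (detergent screen) or 0.0001% Triton X-100 was preincubated with compounds for 15 min at room temperature. Nitrocefin was then added from an 800 uM solution, and hydrolysis was followed at 480 nm.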
An asterisk follows results filed as active; ? = inconclusive; nt = not tested or not shown. Calls come from the whole dose curve; as a rule, active = well fitted curve in the direction sought with a large enough effect; inconclusive = small, poorly fitted or top-dose-only effect, or another doubt; inactive = no such curve, though single readings can be large; an effect the other way counts as inactive or inconclusive. Unless noted, % is set by controls: 0 for no effect and ±100 for the full control effect; potency is the fitted concentration of half-maximal effect.

SMILES	AmpC inh no detg	AMA1 RON2 block	Pf growth 48h	Pf growth 96h	HCV inhibitor	AmpC inh detg
CC(=O)Nc1cc(C(=O)N2CCN(C)CC2)ccc1S(=O)(=O)c1ccc(C)cc1	-13%	21%	nt	-26%	12%	1%
O=S(=O)(c1ccccc1)c1nnn2c1nc(NCc1ccc(F)cc1)c1sccc12	nt	nt	nt	nt	nt	4%
O=C(NC(=S)Nc1ccccc1Cl)c1cncc(C#Cc2ccccc2)c1	-15%	12%	-1%	32%	19%	5%
COc1ccccc1NS(=O)(=O)c1cc(NC(=O)Nc2ccccc2)ccc1N1CCCCC1	-51%	13%	2.6µM*	1.5µM*	?	-5%
CCN1/C(=C/c2ccc3cc(C)ccc3[n+]2CC)Sc2ccc3sccc3c21	nt	-8%	nt	nt	3.5µM*	nt
Cc1cc(CN2CCCC(N3CCc4ccccc4C3)C2)cc(C)c1O (stereo not drawn)	-10%	6%	?	10µM*	-13%	?
O=C(CSCc1nc2cccnc2n1C1CCCCC1)NCc1cccc(Br)c1	nt	nt	nt	nt	nt	2%
COCC(=O)N1CCC(Oc2ccc(C(=O)NCCCn3cccn3)cc2)CC1	4%	5%	-28%	22%	8%	4%
N#C/C(=C\c1cn(CCOc2ccccc2)c2ccccc12)C(=O)NCC1CCCO1 (stereo not drawn)	64%	-21%	9.3µM*	?	?	-12%
COc1cc2c(cc1OC)C(C(=O)Nc1ccc3c(c1)OCCO3)C1c3ccccc3CCN1C2=O (stereo not drawn)	156%	-2%	-9%	9.3µM*	-5%	-5%
Cc1cc(N2CCN(C)CC2)ccc1NC(=O)c1ccc(-c2ccc(Cl)cc2)o1	177%	-31%	?	4.1µM*	14µM*	-15%
COc1ccc(-n2nc3c(c2NC(=O)C(C)Oc2ccccc2)CS(=O)(=O)C3)cc1 (stereo not drawn)	-13%	-8%	0%	9.3µM*	12%	-8%
COc1ccc(CCC(=O)NC2CCCCC2)cc1	-23%	7%	-16%	15µM*	18%	5%
COc1ccc(/C=N/NC(=O)c2ccncc2)cc1Cn1nc([N+](=O)[O-])c(Br)c1C	65%	-15%	?	4.1µM*	17%	?
Cc1c(C(=O)Nc2ccc(C(C)C)cc2)sc2nc[nH]c(=O)c12	nt	nt	nt	nt	nt	-3%
Cc1cc(C)cc(-n2ccnc2SCC(=O)Nc2nc3ccc(C)cc3s2)c1	nt	nt	nt	nt	nt	-5%
COc1cccc(CN2C(=O)C3CCCN3c3ccc(S(=O)(=O)N4CCOCC4)cc32)c1 (stereo not drawn)	15%	nt	1µM*	1.2µM*	nt	3%
CCOC(=O)NC(=O)CSc1ccc(S(=O)(=O)N(C)C2CCCCC2)cn1	-25%	14%	6.6µM*	13µM*	10%	-2%
c1ccc2c(c1)nc(N1CCCCCC1)c1ccccc12	-36%	43%	?	-13%	-23%	1%
COc1ccc(-c2nc3ccc(NS(C)(=O)=O)cc3o2)cc1	nt	nt	nt	nt	nt	21%
CC(=O)c1ccc2noc(-c3cccc(F)c3)c2c1	-9%	-4%	0%	13%	2.2µM*	-10%
COc1ccccc1CNC(=O)c1ccccc1N(C)S(C)(=O)=O	0%	-7%	0%	nt	10%	-3%
CN=c1sc(C(=O)Nc2ccccc2)c(C)n1C	-12%	-8%	34%	4%	-21%	-10%
Cc1cc(Nc2cccc(F)c2)nc(N2CCOCC2)n1	22%	-5%	0%	39%	3.5µM*	-3%
Cc1cccc(NC(=O)c2ccc3nc(CCc4ccccc4)oc3c2)c1C	nt	nt	nt	nt	nt	15%
SMILES	AmpC inh no detg	AMA1 RON2 block	Pf growth 48h	Pf growth 96h	HCV inhibitor	AmpC inh detg
COc1cc(S(=O)(=O)Nc2ccccc2N2CCCCC2)ccc1NC(C)=O	43%	-10%	-25%	?	-5%	7%
Cc1cc2ncn(/N=C/c3cc(Br)ccc3O)c2cc1C	-14%	nt	1µM*	?	nt	-4%
O=C(Nc1ccc2c(c1)OCO2)C1CC(c2ccccc2Cl)=NO1 (stereo not drawn)	-9%	-5%	96%	4%	13%	?
COc1cccc(-c2nn(-c3ccccc3)cc2C(=O)Nc2nccs2)c1	-6%	76%	7.4µM*	?	?	2%
CN1CCN(C(=S)c2ccc(Cl)cc2)CC1	-23%	13%	0%	nt	3%	4%
COc1ccc(S(=O)(=O)N(C)CC(=O)NCCc2ccccc2)cc1OC	14%	-7%	?	15µM*	-21%	0%
Nc1nnnn1/N=C/c1cccc(Oc2ccccc2)c1	-22%	-1%	42%	7.4µM*	3%	?
O=C(NNc1c2ccccc2nc2ccccc12)c1ccc(O)cc1	-58%	-3%	?	-102%	10µM*	?
CC(=O)OC1CCC2(C)C(CCC3C2CC(=O)C2(C)C3CC(N3CC3)C2C(C)=O)C1 (stereo not drawn)	nt	-6%	nt	nt	-18%	nt
CCN(CC)CCCNc1oc(-c2cccc(Cl)c2)nc1C#N	24%	0%	?	-10%	?	-6%
CCn1ccc2cc(S(=O)(=O)N3CCCN(C(=O)NCC(C)C)CC3)ccc21	nt	nt	nt	nt	nt	12%
CN1[C@@H]2CC[C@H]1CC(OC1c3ccccc3CCc3ccccc31)C2 (stereo partly drawn)	54%	2%	4.7µM*	?	1.3µM*	?
COc1ccc(Oc2nnc(-c3ccc(C)cc3)c3ccccc23)cc1	0%	-6%	4%	13%	22%	?
CCOC(=O)c1oc2ccc(Br)cc2c1NC(=O)CN1CCN(C)CC1	120%	12%	?	133%	10µM*	-6%
OCCN1CCN(CCOc2cccc(Cl)c2)CC1	13%	-4%	22%	1.7µM*	-12%	-10%
O=C(NCCCN1CCOCC1)c1ccc(Sc2cccc(Cl)c2)c([N+](=O)[O-])c1	187%	4%	3%	?	11µM*	-10%
Cn1c(=O)c([N+](=O)[O-])c(N2CCN(Cc3ccc4c(c3)OCO4)CC2)c2ccccc21	15%	?	12µM*	12µM*	-29%	-5%
Cc1ccc(NC(=O)O/N=C/c2ccc(Br)cc2)cc1	-21%	7%	55%	30%	3%	3%
COc1ccc2nc(N3C(=O)/C(=C/c4ccccc4)NC3=S)sc2c1	?	50%	?	0.83µM*	?	?
